According to PubChem BioAssay AID602454 (National Center for Advancing Translational Sciences (NCATS), 2012):
Inconclusive results are not listed. Active and inactive are the calls of the source. No rule for the calls is given here.

Experiment: qHTS Assay for Inhibitors of Influenza NS1 Protein Function: Viral Replication TCID50
Conditions: Influenza virus replication in cells, at 10 µM, stronger effect = lower value
Excerpt: Influenza is a world-wide public health problem and emerging forms of the virus have the potential to cause a pandemic of equal or greater magnitude to the outbreaks recorded in 1918, 1957 or 1968. Vaccine development is proceeding and there also exist two classes of anti-influenza compounds. However these therapeutic modalities are neither fully effective nor widely enough available to fulfill global needs. In addition their potential usefulness against newly emergent strains is not known. Efforts are needed to develop novel agents against influenza virus, including broad-spectrum agents. Identification of small molecules that inhibit NS1 function either directly or by interfering with specific cellular pathways may be a key to increasing our defense against the virus.
We have miniaturized and optimized a cell based assay in which NS1 from influenza A is expressed in the budding yeast S. cerevisiae. NS1 is a multi-functional protein that counters the host innate immune response and facilitates viral versus cellular gene expression. Expression of NS1 causes a pronounced slow growth phenotype in yeast due to its intrinsic molecular activities. Small molecules that suppress the slow growth phenotype can be identified by a straightforward growth recovery assay using optical density (OD) as the measurement. The same yeast strain not expressing NS1 was used as positive control in the yeast growth recovery assay.
Hits resulting from the primary screen and other follow-up screens, were tested in two concentrations in this viral replication assay.
NIH Chemical Genomics Center [NCGC]
NIH Molecular Libraries Probe Centers Network [MLPCN]
Assay Submitter (PI): Daniel Engel, University of Virgina
Cell monolayers were infected at an m.o.i. of 0.1 for 48 h in the presence or absence of the compound, which was added at the beginning of infection. Virus titres were determined by TCID50 analysis (Reed, L. J. & Muench, H. (1938). A simple method of estimating fifty per cent endpoints. Am J Epidemiol 27, 493-497)
With COc1cc(-c2ccnc3c2c(C)nn3-c2ccc(F)cc2)ccc1O the viral titer (log10 TCID50) was 8.68 (active). With COc1ccc(-c2c3c(C)nn(-c4ccccc4)c3nc3[nH]c(=O)[nH]c(=O)c23)cc1OC the viral titer (log10 TCID50) was 8.33 (active). In the case of COc1cccc(-c2ccnc3c2c(C)nn3-c2ccc(F)cc2)c1, the viral titer (log10 TCID50) is reported as 8.5 (active). With COc1ccc(-c2ccnc3c2c(C)nn3-c2ccc(F)cc2)cc1 the viral titer (log10 TCID50) was 8.33 (active). With COc1cc(-c2c(C#N)c(N)nc3c2c(C)nn3-c2ccc(C)cc2)ccc1O the viral titer (log10 TCID50) was 8.5 (active). For COc1ccc(-c2c(C#N)c(=O)[nH]c3c2c(C)nn3-c2ccccc2)cc1OC, the viral titer (log10 TCID50) was 8.66 (active). For COc1cc(-c2c(C#N)c(N)nc3c2c(C)nn3-c2ccc(C)c(C)c2)ccc1O, the viral titer (log10 TCID50) was 8.5 (active). For COc1cccc(-n2nc(C)c3c(-c4ccc(O)c(OC)c4)ccnc32)c1, the viral titer (log10 TCID50) was 9 (active). With COc1cc(-c2ccnc3c2c(C)nn3-c2cccc(F)c2)ccc1O the viral titer (log10 TCID50) was 9 (active). In the case of COc1ccc(-c2c(C#N)c(N)nc3c2c(C)nn3-c2ccc(Cl)cc2)cc1OC, the viral titer (log10 TCID50) is reported as 9 (active). With COc1ccc(-c2c(C#N)c(N)nc3c2c(C)nn3-c2ccccc2)cc1OC the viral titer (log10 TCID50) was 8.66 (active). For COc1cc(-c2c(C#N)c(N)nc3c2c(C)nn3-c2ccc(F)cc2)cc(OC)c1OC, the viral titer (log10 TCID50) was 9 (active). With COc1ccc(-c2c(C#N)c(N)nc3c2c(C)nn3-c2ccc(C)cc2)cc1OC the viral titer (log10 TCID50) was 9 (active). With COc1cc(-c2c(C#N)c(=O)[nH]c3c2c(C)nn3-c2ccccc2)ccc1O the viral titer (log10 TCID50) was 7.66 (active). For COc1ccc(-c2ccnc3c2c(C)nn3-c2ccc(F)cc2)cc1OC, the viral titer (log10 TCID50) was 8.66 (active). With COc1cc(-c2c3c(C)nn(-c4ccccc4)c3nc3[nH]c(=O)[nH]c(=O)c23)ccc1O the viral titer (log10 TCID50) was 8.66 (active). With Cc1nn(-c2ccc(F)cc2)c2nc(N)c(C#N)c(-c3ccc(O)c(O)c3)c12 the viral titer (log10 TCID50) was 7.66 (active). For Cc1nn(-c2ccccc2)c2nc3[nH]c(=O)[nH]c(=O)c3c(-c3ccc4c(c3)OCO4)c12, the viral titer (log10 TCID50) was 8.33 (active). For COc1cc(-c2c3c(C)nn(-c4ccccc4)c3nc3[nH]c(=O)[nH]c(=O)c23)cc(OC)c1O, the viral titer (log10 TCID50) was 8.33 (active). For COc1cc(-c2c(C#N)c(N)nc3c2c(C)nn3-c2ccc(C)cc2)cc(OC)c1OC, the viral titer (log10 TCID50) was 8.66 (active).

Same assay, conditions: Influenza virus replication in cells, viral titer, at 5 µM, stronger effect = lower value
With COc1cc(-c2ccnc3c2c(C)nn3-c2ccc(F)cc2)ccc1O the viral titer (log10 TCID50) was 8.88. Work on COc1ccc(-c2c3c(C)nn(-c4ccccc4)c3nc3[nH]c(=O)[nH]c(=O)c23)cc1OC yielded a viral titer (log10 TCID50) of 9. Work on COc1cccc(-c2ccnc3c2c(C)nn3-c2ccc(F)cc2)c1 yielded a viral titer (log10 TCID50) of 9. Work on COc1ccc(-c2ccnc3c2c(C)nn3-c2ccc(F)cc2)cc1 yielded a viral titer (log10 TCID50) of 9. With COc1cc(-c2c(C#N)c(N)nc3c2c(C)nn3-c2ccc(C)cc2)ccc1O the viral titer (log10 TCID50) was 8.5. In the case of COc1ccc(-c2c(C#N)c(=O)[nH]c3c2c(C)nn3-c2ccccc2)cc1OC, the viral titer (log10 TCID50) is reported as 9. In the case of COc1cc(-c2c(C#N)c(N)nc3c2c(C)nn3-c2ccc(C)c(C)c2)ccc1O, the viral titer (log10 TCID50) is reported as 8.66. Molecule COc1cccc(-n2nc(C)c3c(-c4ccc(O)c(OC)c4)ccnc32)c1 has a viral titer (log10 TCID50) of 9. For COc1cc(-c2ccnc3c2c(C)nn3-c2cccc(F)c2)ccc1O, the viral titer (log10 TCID50) was 9. COc1ccc(-c2c(C#N)c(N)nc3c2c(C)nn3-c2ccc(Cl)cc2)cc1OC gave a viral titer (log10 TCID50) of 9. With COc1ccc(-c2c(C#N)c(N)nc3c2c(C)nn3-c2ccccc2)cc1OC the viral titer (log10 TCID50) was 9. Work on COc1cc(-c2c(C#N)c(N)nc3c2c(C)nn3-c2ccc(F)cc2)cc(OC)c1OC yielded a viral titer (log10 TCID50) of 9. COc1ccc(-c2c(C#N)c(N)nc3c2c(C)nn3-c2ccc(C)cc2)cc1OC gave a viral titer (log10 TCID50) of 9. COc1cc(-c2c(C#N)c(=O)[nH]c3c2c(C)nn3-c2ccccc2)ccc1O gave a viral titer (log10 TCID50) of 8.5. For COc1ccc(-c2ccnc3c2c(C)nn3-c2ccc(F)cc2)cc1OC, the viral titer (log10 TCID50) was 9. Work on COc1cc(-c2c3c(C)nn(-c4ccccc4)c3nc3[nH]c(=O)[nH]c(=O)c23)ccc1O yielded a viral titer (log10 TCID50) of 8.66. Work on Cc1nn(-c2ccc(F)cc2)c2nc(N)c(C#N)c(-c3ccc(O)c(O)c3)c12 yielded a viral titer (log10 TCID50) of 8.5. For Cc1nn(-c2ccccc2)c2nc3[nH]c(=O)[nH]c(=O)c3c(-c3ccc4c(c3)OCO4)c12, the viral titer (log10 TCID50) was 8.66. COc1cc(-c2c3c(C)nn(-c4ccccc4)c3nc3[nH]c(=O)[nH]c(=O)c23)cc(OC)c1O showed a viral titer (log10 TCID50) of 8.66. Work on COc1cc(-c2c(C#N)c(N)nc3c2c(C)nn3-c2ccc(C)cc2)cc(OC)c1OC yielded a viral titer (log10 TCID50) of 9.
